Bead autofluor – compound fluorescence in toxin protease inhibitor counterscreen | 3.1% of 360,000 active | fluorescence intensity (concentration not given with the values) | compound autofluorescence counterscreen, microsphere flow cytometry; stronger effect = higher value; in the data active = fluorescence intensity above about 16000; inconclusive = no clear call, values can overlap the other calls
BoNT A protease – BoNT/A light chain protease inhibitors, primary screen, biochemical, flow cytometry, MLPCN library | Botulinum neurotoxin type A light chain protease (Clostridium botulinum A str. ATCC 3502) | multiplex microsphere protease substrate cleavage | inhibition, % at 10 µM | 0.17% of 360,000 active; note: plate controls were buffer without enzyme for full effect and enzyme alone for no effect
3CLpro inhibitor – SARS-CoV 3CLpro protease inhibitors, primary screen, biochemical, quenched FRET. inhibition, % at 6 µM. 0.14% of 290,000 active. recombinant SARS-CoV 3CLpro, quenched FRET peptide cleavage. Replicase polyprotein 1ab (Severe acute respiratory syndrome coronavirus), P0C6X7; in the data active = inhibition above about 12%
Anthrax LF inh2 – Bacillus anthracis LF protease inhibitors, primary screen, biochemical, multiplex microsphere, MLPCN library; 0.12% of 360,000 active; AID 588501, 2011; multiplex microsphere protease cleavage assay; inhibition, % at 10 µM; note: plate controls were buffer without enzyme for full effect and enzyme alone for no effect
BoNT-F LC inh – BoNT/F light chain protease inhibitors, primary screen, biochemical, flow cytometry, MLPCN library; inhibition, % at 10 µM; AID 588497, 2011; Botulinum neurotoxin type F light chain protease (Clostridium botulinum); 0.22% of 360,000 active; Multiplex microsphere protease cleavage assay; in the data active = inhibition above about 35%, passing the limit was not always enough; inconclusive = no clear call, values can overlap the other calls; note: plate controls were buffer without enzyme for full effect and enzyme alone for no effect
DUSP3 inh – VHR1 phosphatase inhibitors, primary screen, biochemical, absorbance, uHTS; recombinant VHR phosphatase, pNPP absorbance; inhibition, % at 13.3 µM; 0.52% of 290,000 active; AID 1654, 2009; in the data active = inhibition above about 50%
* hit, by the source's call; ? = inconclusive; nt = no result shown. This is a sample that favours compounds with a hit; in the whole collection about 3.9% have one here. Cut-off read from the data, not from the text of the source, unless noted: active = inhibition above about 30%; inconclusive = no clear call, values can overlap the other calls; inactive = below that.

SMILES	Bead autofluor	BoNT A protease	3CLpro inhibitor	Anthrax LF inh2	BoNT-F LC inh	DUSP3 inh
Cc1ccc(NC(=O)CC2SCCNC2=O)cc1Cl (stereo not given)	23686*	?	3.4	-4.1	-3.1	14.6
Cn1cnc(S(=O)(=O)N2CCCCC2c2cc(C(=O)Nc3ccc(F)c(Cl)c3)no2)c1 (stereo not given)	3360	0.5	nt	-0.8	9.0	nt
COc1cc(C2Nc3ccc4ncccc4c3C3=C2C(=O)CCC3)cc(OC)c1OC (stereo not given)	3181	0.1	5.0	1.5	-0.6	14.7
COc1ccc(-c2nn(-c3ccccc3)cc2C(=O)O)cc1OC	10292	-0.7	1.5	-3.1	-9.9	3.6
CCOc1ccc(Oc2cc(C)nc(SC)n2)nn1	3616	-0.6	-2.7	1.8	-11.1	4.3
CCOC1CCCc2oc(-c3ccc(OC)cc3)c(C(=O)NCCCCO)c21 (stereo not given)	4359	-0.9	nt	-11.9	-7.6	nt
CC(=O)OC(C)=O	5573	-0.6	nt	1.7	0.8	nt
CCCc1ccc(-c2cc(C(=O)NCCc3ccc(S(N)(=O)=O)cc3)c3ccccc3n2)cc1	22125*	3.5	0.1	-0.5	4.2	15.7
O=C(CNC(=O)c1ccccc1)c1ccccc1	3571	0.1	nt	0.8	0.4	nt
CCOC(=O)[C@H]1[C@H]2COc3ccc(OC)cc3[C@@H]2N2C(=O)CN(Cc3ccccc3)C(=O)[C@@]12C	3985	-0.2	nt	-1.6	1.8	nt
c1ccc(CCN2CN=C(Nc3nc4ccccc4s3)NC2)cc1	3691	?	0.8	-4.6	?	25.3
CCCCn1c(NCc2cc(C)ccc2O)nc2ccccc21	2941	-0.4	nt	-3.0	-2.7	nt
COc1cccc2c1C(=O)c1ccc3ccccc3c1C2=O	2360	34.0*	3.2	28.0	27.6	-8.3
CN(C)c1ccc(CN(C(=O)C2COc3ccccc3O2)C2CCS(=O)(=O)C2)cc1 (stereo not given)	19479*	-0.4	2.2	-4.1	0.4	20.0
COc1cc(C)c(S(=O)(=O)NOCc2ccccc2)c(C)c1C	nt	nt	-4.7	nt	nt	35.9
CCOC(=O)N1CCN(Cc2cccs2)CC1	10008	-0.3	-1.1	-7.7	-5.6	-0.8
COc1ccc2c(c1)CCC1C2=NN(/C(C)=C/C(C)=O)C1c1cccc(F)c1 (stereo not given)	62503*	-25.2	1.8	6.2	24.2	-7.5
CC(C)Oc1cccc(-c2cc(C(=O)NN3CCOCC3)c3ccccc3n2)c1	5636	0.0	2.3	-3.9	7.8	25.7
Cc1ccc(NCc2nnc(SCC(N)=O)n2CC2CCCO2)c(C)c1 (stereo not given)	2991	0.7	-13.7	-6.0	-5.1	52.9*
O=C(NC1CCCC1)C1(c2ccccc2)CCN(S(=O)(=O)c2ccccc2)CC1	24081*	?	2.1	-1.2	-3.5	39.1
COC(=O)[C@@]1(Cc2ccc(F)cc2)[C@H]2c3cc(C(=O)N(C)C)n(Cc4ccc(OC(F)(F)F)cc4)c3C[C@H]2CN1C(=O)c1ccccc1	nt	nt	2.1	nt	nt	-26.1
S=C1NCN(Cc2cccnc2)CN1	3668	1.4	5.2	?	35.0*	-4.4
COc1ccc(CNC(=O)CCn2c(C)csc2=O)cc1	3257	-0.1	nt	2.2	3.1	nt
O=C(O)CCCC(=O)OCCCCc1cccs1	19404*	?	2.2	-0.8	1.9	27.9
COc1ccccc1NC(=S)N(Cc1ccco1)Cc1cc2cc(C)ccc2[nH]c1=O	2628	-0.8	0.8	-1.2	-7.7	23.7
SMILES	Bead autofluor	BoNT A protease	3CLpro inhibitor	Anthrax LF inh2	BoNT-F LC inh	DUSP3 inh
COc1ccc2nc(C)cc(N3CCN(c4ccccc4)CC3)c2c1	5932	0.4	-1.4	-1.2	7.3	25.9
COc1ccc(N2C(=O)C3C(c4ccc(C(=O)O)cc4)NC(Cc4ccccc4)(C(=O)O)C3C2=O)c([N+](=O)[O-])c1 (stereo not given)	2608	0.3	-2.9	-1.6	0.8	1.1
c1nc(N2CCCC2)c2[nH]cnc2n1	23416*	?	-1.4	-0.9	-0.2	5.1
NC(=O)c1ccc(-c2ncc(-c3ccccc3)o2)cc1	18854*	5.9	1.4	-2.3	6.3	20.0
CCOC(CNC(=O)CN1C(=O)COc2ccc(S(=O)(=O)N3CCCC3)cc21)OCC	5189	1.4	-6.8	-0.6	-1.7	10.8
Cc1noc(C)c1NC(=O)Nc1ccc2c(c1)C(=O)N([C@H](C)CO)C[C@H](C)[C@H](CN(C)C)O2	3949	-0.2	nt	1.4	-7.1	nt
Cc1cc(C)nc(NS(=O)(=O)c2ccc(N3C(=O)C4CC=C(Cl)CC4C3=O)cc2)n1 (stereo not given)	18775*	4.5	1.6	-2.8	2.0	17.7
Cc1ccc(N2CCN(C(=O)N3CCCC3)CC2)cc1C	16586*	0.0	-1.2	-3.2	2.3	22.3
CCOC(=O)N1CCN(C(=O)CSc2ccc(-c3cccnc3)nn2)CC1	nt	nt	1.9	nt	nt	6.2
CCOc1ccc2c(c1)nc(SCC(=O)c1ccc(Br)s1)n2C	16282*	1.9	-0.2	1.3	-1.3	15.7
O=S(=O)(NC1CCCCCCC1)c1ccccc1F	3852	-1.1	-0.6	7.6	-7.1	2.2
Cc1ccc(C(=O)CSc2nnc(-c3c[nH]c4ccccc34)o2)cc1	19814*	?	0.3	-6.5	2.0	16.3
COCCn1c(N)c(C(=O)NCc2cccs2)c2nc3ccccc3nc21	20185*	9.4	-1.1	12.7	0.3	18.2
NC(=O)NC(CC(=O)NNC(=O)c1cccs1)c1ccc(Cl)cc1 (stereo not given)	3441	-0.2	nt	3.0	-3.7	nt
CCCn1c(SCC(=O)NCCc2ccc(OC)c(OC)c2)nc2c1c(=O)n(C)c(=O)n2C	18189*	3.5	-3.6	-1.6	3.7	8.1
CCc1c(C)c2ccc(OCC(=O)OC)cc2oc1=O	17530*	?	-0.1	-4.9	-9.9	-14.8
Cn1cnnc1SCC(=O)N(Cc1ccc2c(c1)OCO2)C1(C(=O)NC2CCCCC2)CCCC1	22413*	0.7	-0.2	-1.1	-0.2	25.3
Cc1cc(C)n2nc(C(=O)Nc3ccc4c(c3)OCO4)cc2n1	22219*	2.5	3.9	-5.1	0.5	9.0
CCCOC(=O)c1ccc(NC(=O)Cc2cccs2)cc1	3696	0.5	0.5	-3.4	14.4	39.6
COc1ccc(/C(N)=N/OC(=O)/C=C/c2ccccc2)cc1	2098	5.9	3.0	1.9	61.7*	48.4
CC1=C(C(=O)Nc2ccccc2C(=O)N2CCN(c3ccccc3)CC2)SCCO1	3040	-0.6	nt	-7.2	-4.1	nt
COc1ccc(CCNC(=O)c2ccc(CS(=O)(=O)c3ccc(Cl)cc3)o2)cc1OC	17952*	4.6	-0.3	0.7	1.6	28.7

Screens: PubChem BioAssay, several laboratories
